S1P4 agonist = human S1P4 receptor agonism. S1P4-expressing cell line, agonist reporter assay. O95977. 220,000 compounds, 0.35% hits. activation, % at 4.98 µM; in the data active = activation above about 11%;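 note: 0% = DMSO vehicle and 100% = reference agonist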
Pf gametocyte = kills late stage P. falciparum gametocytes | P. falciparum stage V gametocytes, ATP luminescence, 24 h | 150,000 compounds, 0.065% hits | inhibition, % at 10.9 µM;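 active = inhibition above the mean plus 3 SD of compounds within the control limits, set per campaign, cut at about 38% in these data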;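 note: 0% = DMSO wells and 100% = medium only without gametocytes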
EP2 antag = inhibitors of human EP2 prostaglandin E2 receptor. inhibition, % at 25 µM. C6 glioma cells expressing human EP2, cAMP TR-FRET; cells stimulated with saturating PGE2. P43116. 260,000 compounds, 0.52% hits;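 active = percent inhibition above 40 after rounding to a whole number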;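 note: rat C6 glioma host cells with rolipram phosphodiesterase inhibitor present; the protocol text gives 20 µM as final concentration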
EP2 mod = modulators of human EP2 prostaglandin E2 receptor; P43116; EP2-expressing cells, cAMP HTRF FRET, PGE2 co-stimulation; induction, % at 25 µM; 260,000 compounds, 0.83% hits; AID 940;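 active = compounds whose cAMP rise, as percent of the full-agonist control response, exceeds 60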;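 note: rat C6 glioma line stably carrying human EP2 under a CMV promoter; the protocol text gives 20 µM as final concentration; 100% = response of wells given 1 µM PGE2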
S1P3 antagonist = antagonists of human S1P3 receptor. inhibition, % at 4.98 µM. CHO S1P3 NFAT-BLA reporter, FRET fluorescence, antagonist mode. AID 485. Q99500. 170,000 compounds, 0.27% hits;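 active = inhibition above the plate cutoff, the mean inhibition of test wells on that plate plus 3 SD, cut at about 28% in these data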;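 note: cells challenged with S1P at its EC80 of 0.8 µM; blue over green emission ratio from cleaved BLA substrate after 4 h stimulation; 0% = S1P-stimulated wells and 100% = unstimulated DMSO-only wells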
Target sequence (Q99500 whole entry, looked up): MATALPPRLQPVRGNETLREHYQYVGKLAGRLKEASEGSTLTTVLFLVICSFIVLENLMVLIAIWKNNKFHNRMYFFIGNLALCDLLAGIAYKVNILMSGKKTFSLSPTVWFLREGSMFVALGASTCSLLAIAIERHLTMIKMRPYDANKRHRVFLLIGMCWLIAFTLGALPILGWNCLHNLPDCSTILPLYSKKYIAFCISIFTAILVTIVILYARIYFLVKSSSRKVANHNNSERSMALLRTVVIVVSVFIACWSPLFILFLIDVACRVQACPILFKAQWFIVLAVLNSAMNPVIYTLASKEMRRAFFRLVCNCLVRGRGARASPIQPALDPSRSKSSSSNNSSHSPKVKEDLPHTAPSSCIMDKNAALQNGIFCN
S1P4 antag = antagonists of human S1P4 receptor. S1P4-expressing cells, antagonist mode, reporter read-out. 220,000 compounds, 0.26% hits. O95977. inhibition, % at 4.98 µM; in the data active = inhibition above about 29%;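 note: 0% = wells stimulated with agonist and 100% = vehicle wells without agonist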
EP2 confirm = EP2 receptor cAMP induction, counter-screens negative; shares compounds with EP2 mod; C6 glioma EP2 cells, cAMP HTRF induction; plus low (about EC15) PGE2 agonist; calls only at 20 µM (by protocol); 1,300 compounds, 47% hits; AID 1080;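 active = cAMP induction above 50% in the main assay while under 30% in all four parallel counter assays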;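 note: rat C6 glioma cells stably expressing human EP2 receptor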
Starred values were filed as active, the others as inactive; i = inactive; . = no result shown; + = active, no number; ! = a repeat was not active. Shown are actives, neighbours in structure and some others; about 1.9% of the full set was active somewhere.

SMILES	S1P4 agonist	Pf gametocyte	EP2 antag	EP2 mod	S1P3 antagonist	S1P4 antag	EP2 confirm
COc1ccc2c(c1)NC1(CCN(C(=O)c3cnn(C(C)C)c3)CC1)c1cccn1-2	.	.	7	-55	.	.	.
CCC(CC)C(=O)N1CCC(c2nc3c(nnn3Cc3ccccc3Cl)c(=O)[nH]2)CC1	.	.	23	14	.	.	.
CC(=O)N1c2ccccc2C(C)CC12CCCCC2 (stereo not drawn)	1	-2	8	93*	10	-18	+
c1ccc(-c2nnc(CN3CCN(c4ccccc4)CC3)o2)cc1	-1	.	11	-47	-8	-7	.
O=c1nc(-c2ccccc2)cc(-c2ccccc2)[nH]1	0	4	10	65*	-24	-21	i
Clc1ccc(-c2ccc(-c3nn4c(-c5ccco5)nnc4s3)o2)cc1	2	.	6	.	-3	2	.
CCOC(=O)CSC1=Nc2ccccc2C2=NC(CC(=O)NCc3ccc(OC)cc3)C(=O)N12 (stereo not drawn)	1	-10	9	28	13	-11	.
c1ccc(-c2n[nH]nc2-c2ccccc2)cc1	-1	3	4	66*	-7	-15	+
O=C(COc1ccc(Br)cc1)Nc1ccc(-c2nnc(-c3ccco3)o2)cc1	-1	11	0	75*	44	-2	i
Cc1cc(NC(=O)c2cc(-c3ccncc3)nc3c(C)cccc23)no1	0	0	12	65*	6	-1	i
CC1CCc2c(sc(NC(=O)C3COc4ccccc4O3)c2C(N)=O)C1 (stereo not drawn)	.	.	17	23	.	.	.
Cc1ccc(Cl)cc1N1CCN(Cc2nnnn2Cc2cccs2)CC1	.	.	19	-1	.	.	.
O=C(CCn1c(=O)oc2ccccc21)N1C2CCC1CC(c1ccc(F)cc1)C2 (stereo not drawn)	.	.	5	-63	.	.	.
CC[C@H](Cn1nc(-c2cccs2)ccc1=O)NC(=O)Cn1cnc2ccccc2c1=O	.	.	.	-4	.	.	.
C=CCSc1nc2ccccc2c(=O)n1CCc1ccc(OC)c(OC)c1	.	.	5	37	.	.	.
Cc1ccc(-c2cc(N)c(=O)n(CC(=O)NC3CCCCC3)n2)o1	.	.	9	-44	.	.	.
Cc1ccc2nc(-c3ccncc3)cc(-c3ccccc3)c2c1	-2	.	2	92*	.	-13	+
C=CCSc1nc2ccccc2n1S(=O)(=O)c1ccc(Cl)cc1	3	3	11	75*	.	-13	i
CC[C@H](Cn1nc(-c2ccoc2C)oc1=O)NC(=O)C(C)C	.	.	8	31	.	.	.
O=C(NCCN1CCC(O)(c2ccc(F)cc2)CC1)c1ccccc1F	.	.	5	-24	.	.	.
COc1cccc2cc(-c3nc(-c4cccs4)cs3)c(=O)oc12	2	.	19	53	17	22	.
O=S(=O)(c1cccs1)N1CN(Cc2cccs2)c2nc3ccccc3nc21	-1	.	13	65*	22	-18	i
Cc1ccc2c(c1)N(Cc1cccc(Cl)c1)C(=O)c1cccnc1O2	0	13	7	71*	-19	3	+
CC1CCc2c(sc3ncn4c(SCC(=O)Nc5nc6c(s5)CCCC6)nnc4c23)C1 (stereo not drawn)	.	.	18	17	.	.	.
Cc1ccccc1NC(=O)C1C2C=CC3(O2)C1C(=O)N(c1ccc2c(c1)CCC2)C3C(=O)NC(C)(C)C (stereo not drawn)	.	.	15	18	.	.	.
SMILES	S1P4 agonist	Pf gametocyte	EP2 antag	EP2 mod	S1P3 antagonist	S1P4 antag	EP2 confirm
CCC(=O)N(CCC(Cc1ccccc1)c1ccco1)Cc1ccco1 (stereo not drawn)	1	6	9	77*	11	8	i
Cc1cccc(OCC(O)Cn2nc(C)cc2C)c1 (stereo not drawn)	.	.	13	-12	.	.	.
CCOC(=O)c1c(NC(=O)c2cccnc2)sc(C)c1C	0	.	13	52	.	-4	+
c1ccc(Nc2nc(N3CCNCC3)nc(N3CCOCC3)n2)cc1	0	.	4	67*	.	-8	i
CCCc1nc(N2CCOCC2)c(C#N)c2c1CCCC2	0	.	11	42	.	7	.
O=C(c1cccc(N2CCCCS2(=O)=O)c1)N1CCC(c2ccncc2)CC1	.	.	4	-63	.	.	.
Cc1ccc(N(C(=O)c2snc(C(N)=O)c2N)C(C(=O)NCCC(C)C)c2ccco2)cc1 (stereo not drawn)	-1	0	6	78*	-13	-3	i
Cc1occc1-c1nn(CC(=O)NC(C)(C)C)c(=O)o1	.	.	6	-27	.	.	.
CC(=O)c1cc2c(cc1NS(=O)(=O)c1ccccc1)OCO2	0	-16	4	20	.	-4	.
O=C1C2CCCCC2C(=O)N1CCC(=O)N1CCCCC1c1nc2ccccc2[nH]1 (stereo not drawn)	.	.	8	-3	.	.	.
Cc1sc2ncnc(Sc3ccccc3C(=O)O)c2c1C	1	.	16	72*	-14	-7	i
COc1ccc2c(c1)c(=O)c(Br)c(C)n2Cc1ccccc1	1	.	-1	68*	-18	5	+
COc1ccccc1C(=O)NC1CCCCCCC1	0	-13	12	49	.	-3	.
COc1ccc(C(=O)O)cc1NC(=S)NC(=O)c1ccc(-c2ccc(Cl)cc2)o1	-2	-17	8	95*	-17	10	+
COc1ccc2c(c1)N(C)/C(=C1/SC(=S)N(c3ccccc3)C1=O)S2	.	.	9	12	.	.	.
CC(C)(C)N(Cc1ccccc1)C(=O)c1ccc(Br)o1	1	11	5	63*	-3	-12	i
C(=N\N(Cc1ccccc1)c1ccccc1)/c1cccnc1	0	-6	11	70*	9	13	+
CCN(CC)c1nc(C)nc2c1sc(=S)n2C	-1	24	8	58	-5	-3	.
CCC(CN1CCC(C)CC1)NC(=O)Cc1ccc2c(c1)OCCCO2 (stereo not drawn)	.	.	7	-21	.	.	.
CCCCOP(=O)(OCCCC)C(Nc1ccccc1)c1ccc2c(c1)OCO2 (stereo not drawn)	1	12	6	70*	22	-7	i
O=C(c1ccc(Cl)cc1)c1oc2ccccc2c1CS(=O)c1ccc(Cl)cc1 (stereo not drawn)	-2	-6	9	73*	.	-3	+
Cn1c(=O)c2c(SC3CCCC3)nc(C3CC3)nc2n(C)c1=O	-1	.	11	79*	1	-22	+
CC1CN(Cn2nc3c4ccccc4ncn3c2=O)CC(C)O1 (stereo not drawn)	.	.	.	-40	.	.	.
COc1ccc(NC(=O)N(CCc2ccccc2)Cc2cc3cc(OC)ccc3[nH]c2=O)cc1	.	.	26	-34	.	.	.
Cc1nc2ccccn2c1C(=O)CSc1ccccc1Cl	-1	.	21	31	.	9	.
COc1ccccc1CC(C)NC(=O)c1cnn(-c2ccc(F)cc2)c1 (stereo not drawn)	.	.	9	-99	.	.	.
